Assay outcomes: PubChem BioAssay, National Center for Advancing Translational Sciences (NCATS)
NS1 function inh = influenza NS1 inhibition. Potency, µM (highest dose often 46.1 µM), for the others: top-dose activity, positive = more growth. 270,000 compounds, 0.4% hits; calls by dose curve; note: potency is the fitted concentration of half-maximal effect; actives are rising curves; nearly all actives have a fitted effect of over 50% in size
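A cell-based growth assay was used: compounds that relieve NS1-induced slow growth of budding yeast raise OD600. Assay medium was yeast nitrogen base with ammonium sulphate and -URA supplement, pH 6.0, with 2% galactose.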
Pf growth 96h = P. falciparum growth inhibition at 96 hours; 320,000 compounds, 6.9% hits; Potency, µM (highest dose often 28.7 µM), without a hit: top-dose activity change, negative = inhibition, usual class: inhibitors; AID 504834; P. falciparum luciferase reporter growth, 96 h; note: potency is the fitted concentration of half-maximal effect; % is set by controls: 0 for no effect and ±100 for the full control effect
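96 h incubation, 37 C, 5% CO2, of luciferase-reporter P. falciparum-infected RBCs (2% hematocrit, 0.05% parasitemia final) with test compounds; endpoint luminescence.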
FBPA Giardia inh = Giardia lamblia aldolase inhibition; purified Giardia FBPA; Potency, µM (titrated, usually from 59.6 µM), for inactives: at the highest dose activity, negative = inhibition, actives largely listed as inhibitors; 290,000 compounds, 0.71% hits; AID 2451; note: potency is the fitted concentration of half-maximal effect; % is set by controls: 0 for no effect and ±100 for the full control effect; nearly all actives have a fitted effect of over 55% in size
Target sequence (A8B2U2 whole entry, looked up): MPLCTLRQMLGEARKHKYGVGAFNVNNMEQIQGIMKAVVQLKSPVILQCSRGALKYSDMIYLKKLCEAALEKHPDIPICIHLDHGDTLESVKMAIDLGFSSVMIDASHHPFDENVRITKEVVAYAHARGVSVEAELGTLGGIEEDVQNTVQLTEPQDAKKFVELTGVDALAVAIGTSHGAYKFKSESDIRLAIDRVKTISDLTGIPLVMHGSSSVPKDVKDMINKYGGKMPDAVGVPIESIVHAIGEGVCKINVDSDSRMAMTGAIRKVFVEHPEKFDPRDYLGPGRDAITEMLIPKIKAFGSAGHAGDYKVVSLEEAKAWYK
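Giardia FBPA (40 nM reagent) was preincubated 10 min at RT with compound (up to 57.5 uM final), then substrate plus GAPDH/TPI/NAD/arsenate coupling system with diaphorase/resazurin was added; resorufin fluorescence (525/598 nm) was read after 20 min.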
Pf growth 48h = P. falciparum growth inhibition at 48 hours (one generation). P. falciparum luciferase growth in erythrocytes, 48 h. Potency, µM (highest dose often 28.7 µM), for inactives: at the highest dose activity change, negative = inhibition, hits mostly inhibitors. 310,000 compounds, 5.9% hits; note: potency is the fitted concentration of half-maximal effect; % is set by controls: 0 for no effect and ±100 for the full control effect
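Luciferase-expressing P. falciparum in infected erythrocytes (2% hematocrit, 0.1% parasitemia final) in RPMI 1640/0.5% Albumax were exposed to compound for 48 hours at 37 C, 5% CO2; growth read as luminescence.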
CHX counter = counter-screen hit for Shiga toxin inhibitors, cycloheximide | 300,000 compounds, 12% hits | max response, % | cell reporter, cycloheximide protein synthesis inhibition counterscreen; in the data active = max response mostly above about 13%, no sharp cut-off; inactive = mostly below about 14%; note: read at 38.3 µM for the half of the compounds with a filed dose; 0% is about no effect
Shiga toxin inh = blocks Shiga toxin action in Vero cells; Vero cells, Shiga toxin protein synthesis inhibition reporter; inhibition, % at 38.7 µM; 290,000 compounds, 9.2% hits; AID 2315; in the data active = inhibition mostly above about 28%, no sharp cut-off; inactive = mostly below about 43%; note: 0% is about no effect
* marks the source's active call; other numbers are inactive results; [ ] = dose if it differs, or a comment. An excerpt weighted towards active compounds, which were near 21% of everything screened. Unless noted, calls come from the whole dose curve; as a rule, active = well fitted curve in the direction sought with a large enough effect; inconclusive = small, poorly fitted or top-dose-only effect, or another doubt; inactive = no such curve, though single readings can be large; an effect the other way counts as inactive or inconclusive.

How did CCc1ccc(CN2CCN(S(=O)(=O)Cc3ccccc3)CC2)cc1 do in these assays?
NS1 function inh: -0.1%; Pf growth 96h: 3.29µM*; FBPA Giardia inh: -11.8%; Pf growth 48h: 0.8%; CHX counter: -4.8; Shiga toxin inh: -19.9

What do the screens show for `COc1ccc(Nc2sc(C(=O)c3ccc(Cl)cc3)c(N)c2C(=O)Nc2ccccc2OC)cc1`?
NS1 function inh: 0.0%; FBPA Giardia inh: 0.0%; Pf growth 48h: 10.4µM*; CHX counter: -1.1; Shiga toxin inh: -18.4

Results for COc1cc(OC)c(NC(=O)C2CC(=O)N(c3ccc4c(c3)OCCO4)C2)cc1Cl (configuration not stated) ?
Pf growth 96h: 1.2%; Pf growth 48h: -5.1%

What do the screens show for `CC(CN1CCCCC1)OC(=O)c1ccc2c(c1)OCO2` (configuration not stated)?
NS1 function inh: -6.3%; Pf growth 96h: -16.5%; FBPA Giardia inh: -5.4%; Pf growth 48h: -7.6%; CHX counter: 25.2*; Shiga toxin inh: 24.4

Results for Cc1ccccc1Nc1nc(N)nc(COC(=O)CCNS(=O)(=O)c2ccccc2)n1 ?
Pf growth 96h: inconclusive; Pf growth 48h: 11.7µM*

Results for CCCc1cc(=O)oc2c3c(c4c(c12)OC(C)(C)C=C4)OC(C)C(C)C3O (configuration not stated) ?
NS1 function inh: 0.2%; Pf growth 96h: 10.4µM*; FBPA Giardia inh: -12.3%; Pf growth 48h: inconclusive; CHX counter: -2.4; Shiga toxin inh: -6.3

Results for CCS(=O)(=O)Nc1cccc(C2=NN(S(=O)(=O)CC)C(c3cccs3)C2)c1 (configuration not stated) ?
NS1 function inh: 1.1%; Pf growth 96h: 13.1µM*; Pf growth 48h: inconclusive; CHX counter: -6.0; Shiga toxin inh: -4.5

Results for CSc1nsc(/C=C/Nc2ccc(Cl)cc2)c1C#N ?
NS1 function inh: 13.3%; Pf growth 96h: 1.17µM*; FBPA Giardia inh: -21.2%; Pf growth 48h: 1.17µM*; CHX counter: -4.9; Shiga toxin inh: -19.9

What do the screens show for `CCCCCCCCCCCCCCCC[n+]1ccccc1`?
Pf growth 96h: 1.51µM*; FBPA Giardia inh: 8.3%; Pf growth 48h: 3.79µM*

What do the screens show for `CCOC(=O)c1c(NC2OC(=O)c3c2ccc(OC)c3OC)sc(C(=O)OC(C)(C)C)c1C` (configuration not stated)?
NS1 function inh: 4.7%; Pf growth 96h: inconclusive; FBPA Giardia inh: -2.2%; Pf growth 48h: inconclusive; CHX counter: 31.4*; Shiga toxin inh: active

What do the screens show for `CC1CCN(c2ccc(-c3cccc(NC(=O)C(F)(F)F)c3)nn2)CC1`?
NS1 function inh: -11.1%; Pf growth 96h: -12.0%; FBPA Giardia inh: -3.9%; Pf growth 48h: -42.2%; CHX counter: -16.1; Shiga toxin inh: -26.9

How did CC(C(O)C12CC3CC(CC(C3)C1)C2)N1CCCCC1 (configuration not stated) do in these assays?
Pf growth 96h: inconclusive; FBPA Giardia inh: -3.7%; Pf growth 48h: -15.9%; CHX counter: -4.8; Shiga toxin inh: 6.1

How did O=C(NC(=S)NC(c1ccccc1)c1ccncc1)c1ccccc1 (configuration not stated) do in these assays?
NS1 function inh: -5.1%; Pf growth 96h: 9.28µM*; FBPA Giardia inh: -2.3%; Pf growth 48h: inconclusive; CHX counter: -6.1; Shiga toxin inh: -3.2

Results for CC(C)CSC1=NSC2=NC(=O)/C(=C\c3cccs3)C(=N)N12 ?
NS1 function inh: -11.7%; Pf growth 96h: -11.7%; FBPA Giardia inh: 11.9%; Pf growth 48h: 30.0%; CHX counter: 67.5*; Shiga toxin inh: 101.7*

What do the screens show for `Cc1c(/C=N/NC(=O)C2(O)c3ccccc3-c3ccccc32)cnn1C`?
NS1 function inh: 24.5%; Pf growth 96h: -1.6%; FBPA Giardia inh: 4.2%; Pf growth 48h: inconclusive; CHX counter: -1.8; Shiga toxin inh: 8.5

Results for COc1cnc(-c2ccccn2)nc1Sc1ccccc1 ?
Pf growth 96h: inconclusive; FBPA Giardia inh: -15.6%; Pf growth 48h: 13.1µM*; CHX counter: 6.2; Shiga toxin inh: 36.5

Results for COc1ccc(NS(=O)(=O)c2ccc(N3CCCCC3)c(N)c2)cc1 ?
Pf growth 96h: inconclusive; Pf growth 48h: -23.3%

What do the screens show for `COc1ccc(C2Nc3ccccc3C(=O)N2Cc2ccccc2)cc1CSc1ccccn1` (configuration not stated)?
NS1 function inh: -10.5%; Pf growth 96h: inconclusive; FBPA Giardia inh: -5.3%; Pf growth 48h: inconclusive; CHX counter: -4.5; Shiga toxin inh: -18.9

How did O=C1NC(c2ccccc2)C(C(=O)c2cccs2)C(O)(C(F)(F)F)N1 (configuration not stated) do in these assays?
NS1 function inh: -2.0%; Pf growth 96h: -11.8%; FBPA Giardia inh: 6.9%; Pf growth 48h: -5.2%; CHX counter: 10.2; Shiga toxin inh: 25.2

How did O=C(Nc1nc2c(F)cc(F)cc2s1)C1CCN(C(=O)c2ccc(F)cc2)CC1 do in these assays?
Pf growth 96h: 117.3%; Pf growth 48h: 91.4%

Results for Cc1cc(NC(=O)Cn2nnc3sc4c(c3c2=O)CCCC4)no1 ?
NS1 function inh: -3.8%; Pf growth 96h: 23.1%; FBPA Giardia inh: -2.4%; Pf growth 48h: 0.9%; CHX counter: -1.8; Shiga toxin inh: 12.1

Results for CC1(C)CC2C1CC[C@]1(C)CCC3C(C(=O)O)CC(=O)O[C@]32C1 (some centres not stated) ?
FBPA Giardia inh: -1.9%

How did COCCN1C(=O)C(=O)/C(=C(/O)c2ccc(OCC(C)C)cc2)C1c1cccnc1 (configuration not stated) do in these assays?
NS1 function inh: 15.0%

How did CSCCC(NC(=O)c1ccccc1Cl)C(=O)NNC(=O)c1ccncc1 (configuration not stated) do in these assays?
Pf growth 96h: 7.2%; Pf growth 48h: 8.3%

Results for CCCCCc1ccc(OCCOCCn2c[n+](C)c3ccccc32)c(CCCCC)c1 ?
Pf growth 96h: -19.8%[1.15 µM]; FBPA Giardia inh: 3.4%; Pf growth 48h: 2.94µM*; CHX counter: -5.8; Shiga toxin inh: -13.3

What do the screens show for `COc1ccc(OC)c(C(c2nnnn2C2CCCC2)N2CCN(c3ccc(F)cc3)CC2)c1` (configuration not stated)?
NS1 function inh: -1.4%; Pf growth 96h: 23.5%; FBPA Giardia inh: -20.5%; Pf growth 48h: 11.7µM*; CHX counter: -4.4; Shiga toxin inh: 29.2

Results for COC(=O)C1CCCN1S(=O)(=O)c1ccc([N+](=O)[O-])cc1 (configuration not stated) ?
NS1 function inh: 0.6%; Pf growth 96h: inconclusive; FBPA Giardia inh: -2.4%; Pf growth 48h: 0.0%; CHX counter: -5.2

Results for COc1cccc(-c2nc(N3CCCC3)c3ccccc3n2)c1O ?
NS1 function inh: -3.6%; Pf growth 96h: 18.2%; FBPA Giardia inh: 4.0%; Pf growth 48h: 0.0%; CHX counter: 0.6; Shiga toxin inh: -2.9

What do the screens show for `CCOC(=O)c1ccc2c(c1)n(CC)c(C)[n+]2CC`?
NS1 function inh: 1.8%; Pf growth 96h: 30.1%; FBPA Giardia inh: 0.2%; Pf growth 48h: inconclusive; CHX counter: -3.5; Shiga toxin inh: 15.5

How did O=C(Nc1ccc2nc[nH]c2c1)c1ccco1 do in these assays?
NS1 function inh: 0.1%; Pf growth 96h: 134.8%; FBPA Giardia inh: -6.1%; Pf growth 48h: 80.7%; CHX counter: 29.7*; Shiga toxin inh: 71.1*
